Activity calls are given as the source filed them. Unless noted, no rule for the calls is given here.
What was measured:
[1] = HepG2 liver cancer cell viability effects, profiling panel, resazurin fluorescence, 24 h, PK04 Diversity Set (AID 1172); settings: higher = more signal; also: test concentration not given here
[2] = basal S. cerevisiae growth modulation, no modifier, primary screen, OD600, strain BY4716, 24 h, basal condition (AID 1173); settings: OD600, 24 h, higher = more signal, called active from +8 up or from −8 down
[3] = MM1S myeloma cell viability, profiling panel, resazurin fluorescence, basal, 24 h, PK04 Diversity Set (AID 1174); settings: higher = more signal, called active from +8 up or from −8 down;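 also: MM1S multiple myeloma cell line; test concentration not given here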
[4] = target: Dihydroorotate dehydrogenase (quinone), mitochondrial (Plasmodium falciparum (isolate 3D7)) (UniProt Q08210); assay: PfDHODH enzyme inhibitors, primary screen, biochemical, C-terminal His tag, absorbance 600 nm (AID 1175); settings: DCIP absorbance 600 nm, higher = more signal, called active from +8 up or from −8 down;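 also: recombinant parasite enzyme with a five histidine tag at its C terminus; test concentration not given here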
Dihydroorotate dehydrogenase (quinone), mitochondrial (Plasmodium falciparum (isolate 3D7)), sequence (Q08210 whole entry, looked up): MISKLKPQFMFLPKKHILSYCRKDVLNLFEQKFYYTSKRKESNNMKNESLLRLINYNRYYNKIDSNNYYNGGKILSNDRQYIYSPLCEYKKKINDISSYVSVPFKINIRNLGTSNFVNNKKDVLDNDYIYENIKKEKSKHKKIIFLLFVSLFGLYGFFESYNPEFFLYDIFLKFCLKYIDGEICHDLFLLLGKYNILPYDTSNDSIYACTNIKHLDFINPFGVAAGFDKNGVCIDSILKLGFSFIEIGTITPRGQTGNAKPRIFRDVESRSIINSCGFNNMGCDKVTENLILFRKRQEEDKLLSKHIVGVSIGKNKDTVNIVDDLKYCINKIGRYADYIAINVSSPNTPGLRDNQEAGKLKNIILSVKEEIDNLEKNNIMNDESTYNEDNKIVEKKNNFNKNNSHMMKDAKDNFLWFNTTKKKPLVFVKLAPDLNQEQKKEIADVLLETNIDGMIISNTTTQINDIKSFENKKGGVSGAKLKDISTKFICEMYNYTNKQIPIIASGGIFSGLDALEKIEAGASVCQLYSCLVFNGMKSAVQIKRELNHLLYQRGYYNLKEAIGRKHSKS

[5] = P. aeruginosa biofilm formation inhibitors, primary screen, strain PAO1, LB-PBS medium, absorbance 600 nm (AID 1176); also: test concentration not given here; settings: P. aeruginosa PAO1 growth/biofilm, A600, 12 h; higher = more signal
[6] = S. cerevisiae RM11-1a growth modifiers, primary screen, strain RM11-1a, OD600, basal, 24 h (AID 1177); settings: OD600, 24 h, higher = more signal, called active from +8 up or from −8 down;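 also: cultures grown under basal conditions with no added stressor; test concentration not given here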
[7] = E. coli acrAB mutant growth effects, primary screen, E. coli filamentation inducers, strain DRC39, OD650, 24 h (AID 1178); settings: higher = more signal, called active from +8 up or from −8 down;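 also: growth measured as culture turbidity by optical density at 650 nm; test concentration not given here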
[8] = E. coli acrAB mutant growth effects, primary screen, E. coli filamentation inducers, strain DRC39, OD650, 48 h (AID 1179);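 also: screen aims at cell division blockers that make cells filament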; settings: E. coli DRC39 delta-acrAB growth, higher = more signal, called active from +8 up or from −8 down
[9] = RPMI8226 myeloma cell viability, profiling panel, resazurin fluorescence, basal, 24 h, PK04 Diversity Set (AID 1180); settings: higher = more signal;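 also: RPMI8826 multiple myeloma cell line at 5000 cells per well; test concentration not given here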
[10] = target: E3 ubiquitin-protein ligase XIAP (Homo sapiens) (UniProt P98170); assay: XIAP binders, primary screen, biophysical, small-molecule microarray, fluorescence 635 nm (AID 1181); settings: small-molecule microarray binding, higher = more signal;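 also: score merges 667 nm emission and signal to noise over triplicate slides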
E3 ubiquitin-protein ligase XIAP (Homo sapiens), sequence (P98170 whole entry, looked up): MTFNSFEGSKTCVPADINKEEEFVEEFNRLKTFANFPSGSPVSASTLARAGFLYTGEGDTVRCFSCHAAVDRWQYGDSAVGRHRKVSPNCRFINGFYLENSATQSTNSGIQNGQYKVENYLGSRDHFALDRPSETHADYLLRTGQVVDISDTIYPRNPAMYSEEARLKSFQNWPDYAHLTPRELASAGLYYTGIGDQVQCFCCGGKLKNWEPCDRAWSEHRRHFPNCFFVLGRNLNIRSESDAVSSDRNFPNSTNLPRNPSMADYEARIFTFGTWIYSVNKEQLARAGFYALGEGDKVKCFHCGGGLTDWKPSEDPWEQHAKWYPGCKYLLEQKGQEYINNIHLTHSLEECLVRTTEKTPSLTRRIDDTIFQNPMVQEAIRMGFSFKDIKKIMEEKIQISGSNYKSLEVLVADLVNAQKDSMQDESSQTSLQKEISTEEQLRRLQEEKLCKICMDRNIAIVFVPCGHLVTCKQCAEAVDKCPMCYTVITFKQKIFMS

In the case of `O=C1O[C@H](c2ccccc2)[C@H](c2ccccc2)N2[C@H]1[C@@H](C(=O)N1CCCCCCC1)[C@]1(C(=O)Nc3ccc(C#CCCO)cc31)[C@H]2c1ccc(O)cc1`, the z-score [1] is reported as 0.546, the z-score [2] is reported as 0.206 (inactive) and the z-score [3] is reported as 1.33 (inactive). The composite z-score [4] was -0.328 (inactive), the z-score [5] was 0.93 (inactive) and the z-score [6] was 0.66 (inactive). The z-score [7] was 0.783 (inactive), the z-score [8] was 0.721 (inactive) and the z-score [9] was 0.838. It also gave a composite z-score [10] of 2.21.

For `C[N+](C)(C)CCCC[C@@H]1NC(=O)[C@H]2C[C@@H](C(=O)O)[C@@H](c3ccc(O)cc3)N2C1=O`, the z-score [1] was 0.363, the z-score [2] was -1.58 (inactive) and the z-score [3] was 1.03 (inactive). For the same compound, the composite z-score [4] was -0.406 (inactive), the z-score [5] was 0.475 (inactive) and the z-score [6] was -0.944 (inactive). For the same compound, the z-score [7] was 1.38 (inactive), the z-score [8] was 1.57 (inactive) and the z-score [9] was 0.925. The composite z-score [10] was -0.0595.

In the case of `CC1C2C(CCCO)=CC(C3C(=O)N(C(N)=O)C(=O)C23)N1Cc1cccc(OC(F)(F)F)c1` (stereo not given), the z-score [1] is reported as 0.0337, the z-score [2] is reported as -0.837 (inactive) and the z-score [3] is reported as -0.402 (inactive). For the same compound, the composite z-score [4] was -0.766 (inactive), the z-score [5] was 0.437 (inactive) and the z-score [6] was -0.369 (inactive). For the same compound, the z-score [7] was 0.0299 (inactive), the z-score [8] was -0.114 (inactive) and the z-score [9] was -0.907. For the same compound, the composite z-score [10] was -0.199.

With `C=C(COC)C(=O)CC[C@H](OC(C)=O)c1ccccc1OCCO` the z-score [1] was -0.812, the z-score [2] was -0.86 (inactive) and the z-score [3] was -2.03 (inactive). The composite z-score [4] was -1.56 (inactive), the z-score [5] was -0.435 (inactive) and the z-score [6] was -0.0727 (inactive). For the same compound, the z-score [7] was 0.732 (inactive), the z-score [8] was 0.373 (inactive) and the z-score [9] was -2.37. The composite z-score [10] was 0.0153.

In the case of `COc1ccc(C(=O)Nc2ccc(CN3C(=O)[C@]4(O[C@H](CC(=O)N(CCO)Cc5ccccc5)[C@@H]([Si](C)(C)c5ccc(OC)cc5)[C@@H]4C)c4ccccc43)cc2)cc1`, the z-score [1] is reported as -1.18, the z-score [2] is reported as 0.352 (inactive) and the z-score [3] is reported as -1.94 (inactive). The composite z-score [4] was -0.633 (inactive), the z-score [5] was 0.671 (inactive) and the z-score [6] was 2.51 (inactive). The z-score [7] was -0.225 (inactive), the z-score [8] was -0.575 (inactive) and the z-score [9] was -1.84. For the same compound, the composite z-score [10] was -0.209.

In the case of `NCCCCCCNC(=O)[C@@H]1C[C@@H]2C(=O)NCC(=O)N2[C@@H]1c1cccc(OCCO)c1`, the z-score [1] is reported as -0.903, the z-score [2] is reported as -0.277 (inactive) and the z-score [3] is reported as 0.717 (inactive). For the same compound, the composite z-score [4] was -0.775 (inactive), the z-score [5] was -0.0617 (inactive) and the z-score [6] was -0.121 (inactive). The z-score [7] was 0.295 (inactive), the z-score [8] was 0.976 (inactive) and the z-score [9] was 0.438. For the same compound, the composite z-score [10] was -0.213.

In the case of `COC(=O)[C@@]1(Cc2ccc(F)cc2)[C@H]2c3cc(C(=O)N(C)C)n(Cc4cccc5ccccc45)c3C[C@H]2CN1C(=O)c1ccccc1`, the z-score [1] is reported as -0.488, the z-score [2] is reported as 1.91 (inactive) and the z-score [3] is reported as -1.32 (inactive). For the same compound, the composite z-score [4] was -0.0341 (inactive), the z-score [5] was 1.75 (inactive) and the z-score [6] was 1.75 (inactive). The z-score [7] was -0.609 (inactive), the z-score [8] was -0.707 (inactive) and the z-score [9] was -1.04. The composite z-score [10] was 1.6.

For `COc1ccc(CCNC(=O)[C@@H]2c3ccccc3C(=O)N(Cc3cc(F)cc(C(F)(F)F)c3)[C@H]2c2ccc(CO)cc2)cc1`, the z-score [1] was -0.162, the z-score [2] was -0.314 (inactive) and the z-score [3] was 0.821 (inactive). The composite z-score [4] was -0.179 (inactive), the z-score [5] was -0.121 (inactive) and the z-score [6] was -0.209 (inactive). The z-score [7] was 0.746 (inactive), the z-score [8] was 0.387 (inactive) and the z-score [9] was 1.16. For the same compound, the composite z-score [10] was -0.0835.

With `C=C(C(=O)CC[C@@H](OC(=O)c1ccccc1-c1ccccc1C(=O)O)c1cccc(OCCO)c1)C(C)C` the z-score [1] was 0.821, the z-score [2] was -1.96 (inactive) and the z-score [3] was 1 (inactive). For the same compound, the composite z-score [4] was -1.26 (inactive), the z-score [5] was 0.661 (inactive) and the z-score [6] was -0.364 (inactive). The z-score [7] was 0.546 (inactive), the z-score [8] was 0.332 (inactive) and the z-score [9] was 1.82. The composite z-score [10] was 0.112.

With `[N-]=[N+]=Nc1ccccc1C[C@@]1(C(=O)NCC(O)CO)N=C(c2ccc(OCCCO)cc2)O[C@@H]1c1ccccc1N=[N+]=[N-]` (stereo not given in full) the z-score [1] was -2.15, the z-score [2] was -1.75 (inactive) and the z-score [3] was -2.42 (inactive). For the same compound, the composite z-score [4] was 0.791 (inactive), the z-score [5] was 0.122 (inactive) and the z-score [6] was 0.629 (inactive). For the same compound, the z-score [7] was 0.2 (inactive), the z-score [8] was -0.456 (inactive) and the z-score [9] was -2.25. The composite z-score [10] was 0.0651.

For `COC(=O)C1=CC(c2ccc(CO)cc2)=CC(C2CC2)N(Cc2cc3c(cc2Br)OCO3)C=C1C(=O)OC` (stereo not given), the z-score [1] was -0.0995, the z-score [2] was -3.02 (inactive) and the z-score [3] was -1.42 (inactive). The composite z-score [4] was -4.43 (inactive), the z-score [5] was 0.158 (inactive) and the z-score [6] was -0.069 (inactive). The z-score [7] was 0.164 (inactive), the z-score [8] was -0.0391 (inactive) and the z-score [9] was -1.25. The composite z-score [10] was 0.172.
